BAZ2B inh = qHTS Assay for Inhibitors of BAZ2B | Potency, µM (titrated, usually from 114 µM), without a hit: at the highest dose activity change, negative = inhibition, most hits filed as inhibitors | AID 504333, 2011 | hit rate 4.4% among 360,000 | AlphaScreen BAZ2B-H3K14Ac peptide displacement; also: % is scaled to controls: 0 for no effect and ±100 for the full control effect; nearly all actives have a fitted effect of over 60% in size
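AlphaScreen displacement of biotin-H3(5-23)K14Ac peptide (50 nM final) from BAZ2B (50 nM final) in PBS pH 7.4, 0.01% Tween-20; complex preformed 30 min RT, then compounds (top 110 uM) 30 min RT, beads 20 min dark.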
G9a inh = qHTS Assay for Inhibitors of Histone Lysine Methyltransferase G9a | Histone-lysine N-methyltransferase EHMT2 (Homo sapiens), Q96KQ7 | G9a H3K9 monomethylation, AlphaScreen, 2 h | Potency, µM (series often up to 102 µM), for inactives: at the highest dose activity, negative = inhibition, most hits filed as inhibitors | hit rate 8.8% among 350,000 | AID 504332, 2011; also: % is scaled to controls: 0 for no effect and ±100 for the full control effect; nearly all actives have a fitted effect of over 75% in size
Target sequence (Q96KQ7 913-1193 limits assumed): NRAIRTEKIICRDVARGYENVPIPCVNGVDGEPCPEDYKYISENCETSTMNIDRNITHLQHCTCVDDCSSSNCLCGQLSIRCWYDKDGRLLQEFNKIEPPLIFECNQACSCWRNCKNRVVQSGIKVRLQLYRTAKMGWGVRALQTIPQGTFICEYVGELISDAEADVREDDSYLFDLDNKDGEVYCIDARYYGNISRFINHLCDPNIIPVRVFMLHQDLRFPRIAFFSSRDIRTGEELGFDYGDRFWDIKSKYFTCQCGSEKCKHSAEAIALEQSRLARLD
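Compounds were preincubated with 20 nM G9a for 15 min, after which biotinylated H3K9 peptide (500 nM) and SAM (20 uM) started a 2 h room-temperature reaction. Monomethylated product was quantified by antibody-based AlphaScreen chemiluminescence.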
Sfp inh = qHTS Assay for Inhibitors of Bacillus subtilis Sfp phosphopantetheinyl transferase (PPTase); Biochemical Sfp PPTase activity, qHTS; hit rate 3.5% among 310,000; Potency, µM, for inactives: largest response in the series, negative = inhibition, most hits filed as inhibitors;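 also: the enzyme is Sfp with the accession as filed and its product quenches rhodamine fluorescence; 0% = enzyme reaction without inhibitor and -100% = no enzyme wells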
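With Hepes-Na pH 7.6 buffer containing 10 mM MgCl2, Sfp (15 nM) modified BHQ-2-YbbR (12.5 uM) using rhodamine-CoA (5 uM). Two reads 30 minutes apart at 525/598 nm yielded each well's rate.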
JMJD2A Tudor = qHTS Assay for Inhibitors of JMJD2A-Tudor Domain | Lysine-specific demethylase 4A (Homo sapiens), O75164 | AlphaScreen JMJD2A-Tudor / H3K4me3 peptide binding | Potency, µM (titrated, usually from 114 µM), for inactives: at the highest dose activity change, negative = inhibition, actives largely listed as inhibitors | hit rate 4.4% among 390,000 | AID 504339, 2011; also: % is scaled to controls: 0 for no effect and ±100 for the full control effect; nearly all actives have a fitted effect of over 50% in size
HP1b binding inh = HTS for Inhibitors of HP1-beta Chromodomain Interactions with Methylated Histone Tails; Chromobox protein homolog 1 (Homo sapiens), P83916; AlphaScreen HP1-beta / biotin-H3K9me3 peptide binding; Potency, µM (top dose mostly 114 µM), for inactives: top-dose activity change, negative = inhibition, actives largely listed as inhibitors; hit rate 0.56% among 390,000; AID 540317, 2011; also: nearly all actives have a fitted effect of over 70% in size
Target sequence (P83916 whole entry, looked up): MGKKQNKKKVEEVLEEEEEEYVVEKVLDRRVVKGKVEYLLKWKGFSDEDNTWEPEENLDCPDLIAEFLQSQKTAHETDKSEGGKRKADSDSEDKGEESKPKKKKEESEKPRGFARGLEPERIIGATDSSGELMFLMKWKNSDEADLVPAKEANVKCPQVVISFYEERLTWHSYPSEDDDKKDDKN
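AlphaScreen: HP1-beta (50 nM) preformed 30 min with biotin-H3(1-18)K9me3 peptide (50 nM) in PBS pH 7.4, 0.01% Tween-20. Compound added for 30 min at RT, then streptavidin donor/nickel chelate acceptor beads (10 ug/mL) for 30 min.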
An asterisk follows results filed as active; u = inconclusive; x = no result shown; [ ] = another dose, or the depositor's remark. In the library only some 12% were active in any assay of this set; here they are far more common. Calls follow the shape of the dose curve; as a rule, active = well fitted curve in the direction sought with a large enough effect; inconclusive = small, poorly fitted or top-dose-only effect, or another doubt; inactive = no such curve, though single readings can be large; an effect the other way counts as inactive or inconclusive. Potency is read from the fitted curve at half-maximal effect.

SMILES	BAZ2B inh	G9a inh	Sfp inh	JMJD2A Tudor	HP1b binding inh
CCc1cccc(NC(=O)C(CC(C)C)NS(=O)(=O)c2ccc3c(c2)oc(=O)n3C)c1 (stereo unspecified)	-16%	4%[59 µM]	x	-13%	39%
Oc1ccc(/C=N/n2c(-c3ccco3)csc2=Nc2cccnc2)c(O)c1	u	u	45µM*	-27%	-7%
C=Cc1ccc([C@H]2N[C@@H](C(=O)O)CC[C@@H]2C)cc1	x	x	-6%	x	x
CCCOc1ccc(CNC(=O)Cc2cccs2)cc1	11%	-5%	4%	7%	63%
CCN(CC)c1ccc(NC(=O)/C=C\c2ccccc2Cl)cc1	u	3.5µM*	-4%	u	-12%
Cc1ccc(-c2nc3cnccn3c2Nc2ccc3c(c2)OCCO3)o1	u	10µM*	35µM*	u	-27%
Cc1ccc(C(=O)CSc2cc(C)[nH]c(=O)n2)cc1	45µM*	-9%[0.501 µM]	-21%	u	-4%
Cc1ccc(-n2c(C)cc(/C=N/NC(N)=S)c2C)cc1	u	u	-10%	u	-20%
COc1ccc(CNC(=O)[C@H](C)NC(=O)[C@@H]2Cc3ccccc3CN2)cc1	u	71µM*	-2%	-9%	19%
Nc1ccc2c(O)cc(S(=O)(=O)O)cc2c1	x	x	x	45µM*	u
O=C(Nc1ccccc1)N1CC[C@@]2(CCCN(C(=O)c3cccc(F)c3)C2)C1	x	11%[12.7 µM]	14%	x	x
CC(C)N(CCNCC(O)COc1ccc(C(C)(C)c2ccccc2)cc1)C(C)C (stereo unspecified)	50µM*	20µM*	u	5.6µM*	-14%
O=C(c1cccc(Cl)c1)N(Cc1ccco1)C1CCS(=O)(=O)C1 (stereo unspecified)	7%	27%	4%	6%	40%
C=CCn1c(Cc2nc3ccccc3[nH]2)n[nH]c1=S	u	2µM*	-3%	8.9µM*	6%
CCOc1ccccc1NC(=O)C(C)Sc1nc(-c2ccccc2)c(C#N)c(=O)[nH]1 (stereo unspecified)	-24%	-23%[59 µM]	x	-27%	12%
O=[N+]([O-])c1ccccc1S(=O)(=O)NCC1CCC(CNCC2CCc3ccccc3C2)CC1 (stereo unspecified)	x	x	0%	x	x
COCCN1CSC(=S)N(Cc2ccco2)C1	0%	45µM*	32µM*	u	-29%
COc1ccccc1-n1c(=S)[nH]c2c(sc(=S)n2-c2ccccc2)c1=O	-16%	-7%	13%	u	23%
Cc1cc(C(=O)CSc2nnc(-c3cccs3)n2Cc2ccccc2)c(C)n1C	x	u	-23%	u	-22%
Cc1ccc(NC(=O)c2nc(S(=O)(=O)Cc3ccc(F)cc3)ncc2Cl)cc1C	-8%	7%[59 µM]	x	-5%	92%
O=C(O)C(Cc1ccc(OS(=O)(=O)Cc2ccccc2)cc1)NS(=O)(=O)Cc1ccccc1 (stereo unspecified)	x	x	x	-3%	13%
O=[N+]([O-])c1cc(-c2nnc(Nc3ccc(O)cc3)c3ccccc23)ccc1N1CCOCC1	u	20µM*	-10%	u	u
CCOC(=O)C1CCN(C(=O)Cn2nc(CC)n3c(cc4sccc43)c2=O)CC1	3%	4%[59 µM]	x	0%	32%
CC1(C)Cc2c(sc3ncn4c(=S)[nH]nc4c23)CO1	8%	3.2µM*	45µM*	u	u
COc1cccc(N2CC(C(=O)Nc3nnc(SCC(=O)Nc4ccc(NC(C)=O)cc4)s3)CC2=O)c1 (stereo unspecified)	-14%	18%	-14%	-9%	28%
SMILES	BAZ2B inh	G9a inh	Sfp inh	JMJD2A Tudor	HP1b binding inh
C=CCSc1nnc(-c2sc(-c3ccccc3)nc2C)n1C	-1%	13%[59 µM]	13%	8%	42%
Clc1ccc(-c2nnc(-c3ccccc3Cl)o2)cc1	134%	185%	71µM*	91%	115%
CN(C)S(=O)(=O)c1ccc(NCC2COc3ccccc3O2)c([N+](=O)[O-])c1 (stereo unspecified)	u	u	14%	25µM*	u
O=C(O)c1cc2c(cn1)[nH]c1ccccc12	4µM*	23%	2%	7.1µM*	17%
COc1ccccc1OCc1ccc(C(=O)N2CCN(C(=O)c3ccco3)CC2)cc1	3%	45µM*	-23%	-26%	1%
COc1cc(OC)cc(C(=O)OC(C)C(=O)NC2CCCc3ccccc32)c1 (stereo unspecified)	9%	u	x	1%	46%
O=C(NNC(=S)Nc1ccc(Br)cc1)c1ccccc1Br	-21%	7.9µM*	-11%	-22%	-14%
CC(=O)N1CCN(c2ccc(NCc3cccc(C)c3)cc2)CC1	u	u	x	u	-12%
COC(=O)[C@@H](NC(=O)O[C@@H]1C(=O)c2cc(OC)ccc2O[C@H]1c1cccc(OC)c1)C(C)C	x	x	-18%	x	x
COC(=O)c1cc(NS(=O)(=O)c2ccc(N3CCCCC3)c([N+](=O)[O-])c2)cc(C(=O)OC)c1	u	u	8%	u	-28%
CCn1c(O)c(N=NC(=O)CNc2cccc(C)c2)c2ccccc21	u	-7%[59 µM]	-5%	u	-7%
O=c1oc(-c2ccccc2)nc2sc3c(c12)CCC3	50µM*	-17%	-28%	-27%	4%
COCCNC(=O)C(c1ccc(O)cc1)N(Cc1cccs1)C(=O)CCC(=O)Nc1ccccn1 (stereo unspecified)	-1%	8%	9%	-14%	25%
CNC(=O)Nc1cccc(-c2ccnc(C)n2)c1	-2%	x	2%	19%	24%
CC(C)CCNC(=O)C12CN(Cc3ccccc3)CC1C(c1ccc([N+](=O)[O-])cc1)=NO2 (stereo unspecified)	u	u	14µM*	u	-11%
CN(C)c1ccc(Nc2nc3ccccc3n3nnnc23)cc1	3.5µM*	3.2µM*	x	7.9µM*	u
NC(CS(=O)O)C(=O)O (stereo unspecified)	x	x	x	35µM*	23%
COC(=O)c1cc2oc(C)cc2n1Cc1ccc(C)cc1	-37%	14µM*	x	-23%	22%
O=C(NC1CCCN(Cc2ccc(Cl)cc2)C1)C1CCC1 (stereo unspecified)	-16%	29%	6%	-4%	22%
CCn1c(=O)cc(SCC(=O)N2CCN(C(=O)c3ccco3)CC2)c2ccccc21	-10%	-38%	21%	-8%	28%

Compound activity (PubChem)
